Data on 1 compound can be found in PubChem BioAssay AID1159580 (chemical genetic matrix, 2015).

The nature of this test: chemical genetic growth profiling, strain panel (AID 1159580).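 Note: tested at 20 µM; growth read once vehicle control cultures reached saturation at 30 °C; 1 = growth at the plate median or of vehicle wells; lower values mean less growth of the strain.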 The conditions noted are these: S. cerevisiae deletion strains, growth OD.

In all, about 5,500 compounds went through this assay and about 2,000 (36%) were called active. Not shown: some 18% with an inconclusive outcome. The list shows a part of the results. Unmarked numbers belong to inactive results. Cut-off read from the data, not from the text of the source: active = normalized growth mostly below about 0.91 (no sharp cut-off); inconclusive = no clear call, values can overlap the other calls; inactive = mostly above about 0.92.

With `CCCn1c(=O)c2c(ncn2C)n(CCC)c1=O`, the normalized growth is 0.983 (locus YAL013W, strain DEP1, hits give low values); 1.13 [resistant] (active) (locus YAL040C, strain CLN3, hits give low values); 1 (locus YCL061C, strain MRC1 (second series), hits give low values); 1.02 (locus YDR150W, strain NUM1, hits give low values); 0.964 (locus YDR363W, strain ESC2, hits give low values); 0.999 (locus YER002W, strain NOP16, hits give low values). Moreover, the normalized growth runs as follows: (locus YGR078C, strain PAC10, hits give low values) 0.986; (locus YNL128W, strain TEP1, hits give low values) 0.992; (locus YNL175C, strain NOP13, hits give low values) 1; (locus YNL197C, strain WHI3, hits give low values) 1; (locus YNL224C, strain SQS1, hits give low values) 0.988; (locus YNL322C, strain KRE1, hits give low values) 0.994. The normalized growth was 0.981 (locus YOR083W, strain WHI5 (second series), hits give low values) and 1.01 (locus YPL241C, strain CIN2, hits give low values).
